Structures are written as SMILES. About 8,600 (12%) of roughly 69,000 compounds showed an effect of 50% or more. Many of the other results were omitted from the sample, so strong results are more common in it than they were.

In ChEMBL document CHEMBL4513216, “Probing the Open Global Health Chemical Diversity Library for Multistage-Active Starting Points for Next-Generation Antimalarials” (ACS Infect Dis, 2020) one finds INHIBITION data, which are given here for 77 compounds.

The assay concerns Plasmodium berghei. The assay can be described thus: Screen against P. berghei liver stage (PbLuc), transformed with Luciferase, at 10uM. The class given is functional, HepG2. The conditions noted are these: tested at 10 uM.
For `O=C(O)CSC1CCc2ccccc2NC1=O` (configuration not stated), the INHIBITION is 18.4%.
Then `CN1CCC2(CC1)Cc1ccccc1CN(C(=O)CN)C2`, with 29.2%; and `Cc1ocnc1C(=O)Nc1ccc(-c2nnc(N(C)C)o2)cc1`, with -128%; and `CCN(Cc1ccoc1)C(=O)C1CN(C(=O)OC(C)(C)C)C1`, with -26.7%.
As to `O=S(=O)(NCCn1cc(C2CCCNC2)nn1)c1ccc(Cl)cc1` (configuration not stated), the INHIBITION is 35.4%.
Then `Cn1nccc1CCC(=O)N1CCCC(Cc2cccnc2)C1` (configuration not stated), with 56%; and `CC(=O)c1nn(-c2ccccc2)c(C)c1C(C)=O`, with 10.6%; and `COCC(c1cccc(C(F)(F)F)c1)N(C)C(=O)c1ccco1` (configuration not stated), with 48.45%.
In the case of `c1cc2c(cc1Cn1cc(C3CCOC3)nn1)CCCO2` (configuration not stated), the INHIBITION was 46.7%.
Take `Cc1c(CN2CCCC(C(=O)CCc3ccccc3)C2)cc(C#N)n1C` (configuration not stated): the INHIBITION worked out at 19.4%.
Turning to `COc1cc(CN(C)C(=O)NC2CC2)ccc1SC`, the INHIBITION was 14.3%.
In the case of `F[C@@H]1CN(CC2CCCCC2)C[C@@H]1OCc1nc2ccccc2o1`, the INHIBITION is on record as 29.8%.
For the compound `COc1cc(C(=O)N2CCCC(n3cncn3)C2)ccc1C` (configuration not stated), the INHIBITION is given as -16%.
Then `CCc1nc(CN2CCN(C(=O)c3cc(C)nn3C)CC2)cs1`, with 76.9%.
Then `Cc1csc(NC(=O)NCCCN2CCC(C(N)=O)CC2)n1`, with -21.1%.
As to `Cc1cc(NCC2CCCO2)cc(=O)n1C` (configuration not stated), the INHIBITION is given as 29.3%.
On to `O=C(c1cccnc1)N1CCC2(CC1)CN(c1ccccn1)CCO2`, for which the INHIBITION was -13.2%.
For the compound `Cc1nc(-c2ccco2)ccc1C(=O)NCCN1CCN(C)CC1`, the INHIBITION is reported as 23.5%.
Then `CCc1noc(CN2CCN(C(=O)c3ccccc3F)CC2)n1`, with 43.3%.
Regarding `c1cc2nc(C3CCNCC3)nn2cc1NC1CCC1`, the INHIBITION is given as 40.3%.
As to `Cc1nc(CN2CCc3ccc(S(N)(=O)=O)cc32)oc1C`, the INHIBITION is reported as -24%.
For `CC(CN1CCOC1=O)NC(=O)c1cccc(Cl)c1Cl` (configuration not stated), the INHIBITION came to -28.9%.
Then `Cc1cnc(CCNc2cccc(CC3CCCNC3)n2)s1` (configuration not stated), with 41.5%; and `Cc1ccnc(NCCNC(=O)c2ccccc2NCC(=O)O)c1`, with 11.6%.
Turning to `CCCc1nc(C)c(CNc2nc(C)nc3oc(C)nc23)s1`, the INHIBITION worked out at 48.9%.
Then `Cc1c(C(=O)NC2=NCCS2)cnn1-c1ccc(Br)cc1`, with -156%; and `CCCC1C=CCN1C(=O)c1cc(COc2ccccc2)[nH]n1` (configuration not stated), with -1.49%.
Then `Cc1nnc2n1CCN(CCOc1ccc(C(C)(C)C)cc1)C2`, with 13.3%; and `O=C(NC1CCCC1)NC1CCc2[nH]c(=O)ccc2C1` (configuration not stated), with 34.9%; and `O=c1[nH]c2c(c(=O)n1C1CCCCC1)CCC2Nc1ccccn1` (configuration not stated), with 24.2%.
As for `CC1CCN(C(=O)c2cccc(CN3CCOCC3)c2)CC1`, the INHIBITION is on record as 8.41%.
Turning to `CCC(CC)c1cc(CNC(=O)N2CCC(CO)CC2)on1`, the INHIBITION is reported as 40.4%.
Consider `COC(=O)c1ccc(S(=O)(=O)N2CCCn3ncnc32)s1`, for which the INHIBITION is 3.84%.
For the compound `Cc1nn(C)c2cnn(Cc3ccc(C(=O)N4CCCCC4)o3)c12`, the INHIBITION was found to be 21.7%.
Then `Cc1nccn1-c1cc(CNC(=O)CC2CCCO2)ccn1` (configuration not stated), with 30.6%.
With `CN(C)C(=O)N1Cc2ccccc2C2(CCNCC2)C1`, the INHIBITION is reported as 12.4%.
Then `CCc1nnc2n1CCN(C(=O)c1ccc(-c3ccco3)nc1C)C2`, with 61.3%; and `Cc1nnc(SCC(=O)c2cc3c(cc2Cl)NC(=O)C3)s1`, with 48.7%; and `COc1c(C2CCCN2CC(=O)N2CCCCC2)c(C)nn1C` (configuration not stated), with 8.12%.
Then `Cc1oc(C(=O)O)cc1S(=O)(=O)Nc1cccc(Cl)c1F`, with -46.2%.
In the case of `C[C@@H]1CN(Cc2c[nH]c(CC3CCCC3)n2)CC[C@]1(C)O`, the INHIBITION is listed as 15%.
Then `COc1cccc(CNC(=O)c2cccnc2N)c1`, with 0.207%; and `CC(C)n1ncc2c1NC(=O)CC21C(=O)Nc2cc(Cl)cc(Cl)c21` (configuration not stated), with 89.6%; and `CCc1nc(CN(C)C(=O)C2CC(=O)N(c3cccc(O)c3)C2)no1` (configuration not stated), with 10.3%.
As for `Cc1nc(C)n(CC2CCCN2CCc2cccs2)n1` (configuration not stated), the INHIBITION was found to be 52%.
As to `CCOCC1CN(CC2CCC2)Cc2nnn(CC3CC3)c21` (configuration not stated), the INHIBITION worked out at 44.4%.
Then `CCc1ccc(C(=O)N2CCCN(Cc3nccn3CC)CC2)s1`, with 8.47%; and `Cc1ccc(N(C)[C@@H]2CC[C@@H]3CN(C(=O)CC4CCOCC4)C[C@@H]32)nn1`, with -16%; and `CNC(=O)[C@H]1C[C@H]2CN(Cc3ccc(OC)cc3)C[C@@H]1O2`, with 8.66%.
For the compound `CCN(C)c1ncnc2c1CCN(CC1CCOC1)CC2` (configuration not stated), the INHIBITION amounted to 55.5%.
Then `Cc1[nH]ncc1C(C)NCc1ccc(F)cc1` (configuration not stated), with 63.7%.
Then `N[C@@H]1CC[C@H](C(=O)NCCn2cc(Cl)cn2)C1`, with 60.1%; and `O=C(NCC(O)c1ccccc1C(F)(F)F)c1cccnc1` (configuration not stated), with -2.97%; and `Cc1cc(C)n(-c2cncc(NCCNS(C)(=O)=O)n2)n1`, with 29%.
Then `CCc1nnc(CN2CCN(CC(O)c3ccccc3)CC2)o1` (configuration not stated), with -12.2%; and `Nc1nc2c(c(NCC(c3cccnc3)N3CCOCC3)n1)CCNC2` (configuration not stated), with 23.1%; and `CC(C)NC(=O)c1ccc2c(c1)nc1n2CCN(Cc2ccccc2)C1`, with 33.3%.
Turning to `CCc1nc(C2CCCN(C(=O)c3ccccc3F)C2)no1` (configuration not stated), the INHIBITION came out at 60.5%.
Then `COc1ccc(-c2ccnc(N)c2)c(C)c1`, with 29.1%.
In the case of `CCC[C@H]1CN(Cc2cscn2)C[C@@H]1NC(=O)C1(COC)CCC1`, the INHIBITION is 48.5%.
Then `CCc1c(C)nc2cc(C3CCN(Cc4cccc(F)c4)C3)nn2c1O` (configuration not stated), with 77.3%.
For `COc1cc(-c2cc(NC3CCCC3)nc3[nH]ccc23)nc(N)n1`, the INHIBITION is on record as 42.1%.
On to `CCS(=O)(=O)N1CCC(Nc2c(Cl)cccc2C#N)CC1`, for which the INHIBITION is reported as 29.4%.
On to `Cc1cc(C)nc(CN2CCOC(c3ccc(Cl)cc3)C2)n1` (configuration not stated), for which the INHIBITION is 41.5%.
On to `CCS(=O)(=O)c1ccc(N2CCC(N)CC2)cc1`, for which the INHIBITION is reported as 12.2%.
For the compound `COc1ccccc1N1CC(NC(=O)Cn2cc(C(C)C)nn2)CC1=O` (configuration not stated), the INHIBITION amounted to -14.2%.
Then `CCc1cc(=O)[nH]c(-c2ccc(NC(C)COC)nc2)n1` (configuration not stated), with -10.3%; and `Cc1nn(C)c(C)c1C1SCC(=O)Nc2c1c(O)nn2C(C)C` (configuration not stated), with 52.5%.
Regarding `COCc1nc(C(=O)NS(=O)(=O)c2ccc(OC)c(C)c2)cs1`, the INHIBITION stood at 52.6%.
Take `Cc1ccc(CC2CCCN(S(C)(=O)=O)C2)nc1` (configuration not stated): the INHIBITION is on record as 21.9%.
Regarding `CCC(NC(=O)NCc1cccc(N(C)C)n1)c1ccccc1OC` (configuration not stated), the INHIBITION is given as 6.83%.
`CN(C)CC(NC(=O)c1ccn(C)c(=O)c1)c1ccccc1` (configuration not stated): the INHIBITION was determined as 4.34%.
In the case of `O=C(c1nc(Cc2c[nH]c3ccccc23)no1)N1CCCCC1`, the INHIBITION is listed as 55.4%.
Then `Cc1c(COC(C)C)cccc1NC(=O)N1CCC(N2CCCC2)C1` (configuration not stated), with 36.3%; and `COc1ccc(C2(NC(=O)c3ccc(=O)n(C)n3)CCCC2)cc1`, with 17.7%.
Then `CCOc1ncnc2c1CCN(S(=O)(=O)CC)CC2`, with 30.5%.
Then `CN(CC(=O)Nc1nc2c(s1)CCCCCC2)C(=O)c1ccco1`, with 74.4%.
